# ROS inducer: cancer cell ROS induction; ROS induction (% of piperlongumine), % at 10 µM; hit rate 2% among 46,000; U2OS ROS induction, H2DCF-DA fluorescence; in the data active = ROS induction above about 79%, passing the limit was not always enough;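 note: 0% = DMSO vehicle median and 100% = reference compound median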
# YB-1 expression: YB-1 expression inhibition | U2OS, qRT-PCR YB-1 vs CDIP delta delta Cp, 16 h; stronger effect = higher value; zero = DMSO, each unit about twofold | delta delta Cp (YB-1 minus CDIP) (test concentration not listed) | hit rate 0.37% among 30,000;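 active = delta delta Cp rounded down to an integer at or above 3, about 3 SD of DMSO wells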;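 note: higher means less YB-1 transcript or more CDIP transcript relative to DMSO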
# Starred values were filed as active, the others as inactive; . = no result given. Compounds with a hit are over-represented: about 2.3% of the library has one in this group of screens.
SMILES,ROS inducer,YB-1 expression
O=C(NCCN1CCOCC1)c1cnn2c(C(F)F)cc(-c3ccccc3)nc12,67.2,.
C[C@@H]1CN([C@H](C)CO)C(=O)Cc2cc(NS(=O)(=O)c3cccs3)ccc2O[C@H]1CN(C)Cc1ccc(-c2ccccc2)cc1,96.5*,-0.296
CC(C)(C)c1cc(Sc2nc(N3CCOCC3)nc(N3CCOCC3)n2)cc(C(C)(C)C)c1O,3.6,.
COc1ccccc1-n1c(C23CC4CC(CC(C4)C2)C3)n[nH]c1=S,-11.9,.
COc1ccc2[nH]c(C)c(CCNS(=O)(=O)c3c(C)[nH]c(=O)[nH]c3=O)c2c1,-2.3,.
C[C@H]1CN([C@@H](C)CO)C(=O)c2cccc(NS(=O)(=O)c3ccc(Cl)cc3)c2O[C@H]1CN(C)Cc1ccc(Oc2ccccc2)cc1,12.1,-0.262
O=C(NCc1ccco1)c1ccccc1C(=O)c1ncc[nH]1,-11.7,.
C=CCNC(=O)[C@@H]1[C@H]2C(=O)O[C@H](c3ccccc3)[C@H](c3ccccc3)N2[C@H](c2ccc(OCCO)cc2)[C@@]12C(=O)Nc1ccc(C#CC3=CCCCC3)cc12,73.9,-0.204
CNC[C@@H]1Oc2ccc(NC(=O)NC(C)C)cc2CC(=O)N([C@H](C)CO)C[C@@H]1C,127.3*,-0.169
C[C@H]1CN([C@@H](C)CO)C(=O)Cc2cc(NC(=O)NC3CCCCC3)ccc2O[C@@H]1CN(C)S(=O)(=O)c1cn(C)cn1,108.8*,-0.349
CCOC(=O)c1[nH]c2cc(OC)c(OC)cc2c1N1C(=O)CCC1=O,-2.4,.
C=CCNC(=O)[C@H]1[C@@H]2C(=O)O[C@@H](c3ccccc3)[C@@H](c3ccccc3)N2[C@@H](c2ccc(OCCO)cc2)[C@]12C(=O)N(C(=O)OCCOC)c1ccc(C#CC3(O)CCCCCC3)cc12,105.1*,0.142
COc1ccc(S(=O)(=O)N(C)C[C@H]2Oc3ccc(NC(=O)Nc4ccccc4)cc3CC(=O)N([C@H](C)CO)C[C@H]2C)cc1,17.9,-0.125
C[C@H](CO)N1C[C@H](C)[C@@H](CN(C)Cc2ccc(Oc3ccccc3)cc2)Oc2c(NS(=O)(=O)c3ccc(Cl)cc3)cccc2C1=O,112.3*,-0.22
C[C@H](CO)N1C[C@H](C)[C@H](CN(C)S(=O)(=O)c2ccc(Cl)cc2)Oc2ccc(NC(=O)C3CC3)cc2CC1=O,123.0*,-0.223
O=C1CON(c2ccc(Cl)c(Cl)c2)C(=O)N1,-7.0,.
COCCOC(=O)N1C(=O)[C@@]2(c3cc(C#CCCO)ccc31)[C@H](C(=O)NC[C@H](O)c1ccccc1)[C@H]1C(=O)O[C@H](c3ccccc3)[C@H](c3ccccc3)N1[C@@H]2c1ccccc1OCCO,22.8,0.205
CNC[C@@H]1Oc2ccc(NC(=O)NC(C)C)cc2CC(=O)N([C@@H](C)CO)C[C@@H]1C,7.4,0.121
COc1cccc(/C=C2\CC(C)C/C(=C\c3ccccc3OC)C2=O)c1 (configuration not stated),2.2,.
C[C@@H]1CN([C@@H](C)CO)C(=O)c2cccc(NC(=O)Nc3ccccc3)c2O[C@@H]1CN(C)Cc1ccc(-c2ccccc2)cc1,82.4*,1.12
CC(C)(C)n1c(O)c(/C=C2/C=c3ccccc3=N2)c(=O)[nH]c1=O,-18.8,.
O=C(CSc1nnc(-c2ccncc2)n1-c1ccccc1)Nc1ccc(C(F)(F)F)cc1,4.5,.
COc1ccc(NC(=O)N(C)C[C@H]2Oc3ccc(NS(=O)(=O)c4ccc(OC)cc4)cc3CC(=O)N([C@@H](C)CO)C[C@H]2C)cc1,3.5,-0.0928
O=C(c1ccco1)N1N=C2c3ccccc3CCC2C1c1ccc(F)cc1 (configuration not stated),85.0*,-0.013
N#Cc1c(N)c(C#N)c(=S)n(CC2CCCO2)c1N (configuration not stated),0.6,.
SMILES,ROS inducer,YB-1 expression
CCCCc1c(-c2ccc(OC)cc2)[nH]c2nccnc12,4.3,0.0428
C[C@H]1CN([C@@H](C)CO)C(=O)c2cc(NC(=O)CCN3CCOCC3)ccc2O[C@H]1CN(C)S(=O)(=O)c1ccccc1,-5.7,-0.102
CC(Oc1ccccc1)C(=O)NC1CCCC1 (configuration not stated),2.4,.
CCCn1c2ccc(C)cc2c2nnc(SCCN3CCOCC3)nc21,141.5*,0.322
CCOC(=O)C(C)Sc1ncnc2nc[nH]c12 (configuration not stated),-14.3,.
COC(=O)c1cnn2c(C)c(Cc3ccccc3)c(C)nc12,-2.6,.
O=C(Nc1ccc(N2CCCCC2)cc1)c1ccncc1,87.2*,-0.498
O=c1ccc2cc(S(=O)(=O)NCCN3CCN(c4cccc(Cl)c4)CC3)ccc2[nH]1,11.5,.
C[C@@H]1CN([C@@H](C)CO)C(=O)Cc2cc(NS(=O)(=O)c3cccs3)ccc2O[C@@H]1CN(C)Cc1ccc(-c2ccccc2)cc1,18.4,0.0386
CCN1C(=O)c2ccccc2Sc2ccc(C(=O)NCc3ccccc3)cc21,25.6,.
CCOC(=O)C1=C(C2CC=CCC2)NC(=S)NC1C (configuration not stated),-8.1,.
C[C@H](CO)N1C[C@H](C)[C@H](CN(C)S(=O)(=O)c2cccs2)Oc2ncc(C#CC(C)(C)O)cc2C1=O,0.2,9.94*
C[C@H](CO)N1C[C@H](C)[C@H](CN(C)Cc2ccc(Cl)c(Cl)c2)Oc2ccc(NC(=O)CCCCCC(=O)Nc3ccccc3N)cc2C1=O,29.2,0.153
C[C@@H]1CCCCO[C@H](CN(C)Cc2ccc(Cl)c(Cl)c2)[C@@H](C)CN([C@H](C)CO)C(=O)c2cc(NC(=O)Cc3ccccc3)ccc2O1,25.3,0.257
CCCc1cc(=O)oc2cc(OC(C(=O)OCC)c3ccccc3)c(Cl)cc12 (configuration not stated),29.9,.
COc1ccc(N2CC(C(=O)OCC(=O)Nc3ccccc3C(F)(F)F)CC2=O)cc1 (configuration not stated),-20.0,.
CN(C)c1ccc(C(=C2C=CC(=[N+](C)C)C=C2)c2ccc(N(C)C)cc2)cc1,341.0*,-0.267
CCOC(=O)c1sc(COc2ccc(C(C)(C)C)cc2)nc1C,9.7,.
COc1ccc(CN(C)C[C@@H]2OCCCC[C@@H](C)Oc3ccc(NC(=O)c4ccccc4)cc3C(=O)N([C@H](C)CO)C[C@@H]2C)cc1,146.6*,-0.163
COc1ccccc1-c1nnc(-c2cccs2)o1,-12.9,.
Cc1ccc(-c2cc(C(F)F)n3ncc(C(=O)NCc4ccco4)c3n2)cc1,110.8*,.
C=CCNC(=O)[C@H]1[C@@H]2C(=O)O[C@@H](c3ccccc3)[C@@H](c3ccccc3)N2[C@@H](c2ccc(OCCO)cc2)[C@]12C(=O)Nc1ccc(C#CC3(O)CCCCCC3)cc12,49.0,-0.491
C=CCSc1nnc2c(n1)OC(c1ccc(-c3ccc(F)cc3)o1)N(C(C)=O)c1ccccc1-2 (configuration not stated),118.1*,0.173
O=C(Nc1ccc(Cl)cc1Cl)c1cc2nc3c(c(C(F)(F)F)n2n1)CCc1ccccc1-3,-3.3,.
CCOC(=O)Cn1cc(/C=C2\C(=O)NC(=O)N(c3ccc(F)cc3)C2=O)c2ccccc21,44.0,.
C=CCNC(=O)[C@@H]1[C@H]2C(=O)O[C@H](c3ccccc3)[C@H](c3ccccc3)N2[C@H](c2ccccc2OCCO)[C@@]12C(=O)Nc1ccc(C#CC3(O)CCCCCC3)cc12,145.7*,-0.221

# Compound activity (PubChem BioAssay)
